Sampled rows, rich in hits. Any-hit rate of the full collection: about 2.3%.
GLD-1 RNA inh = GLD-1-TGE RNA interaction inhibition (C. elegans). Q17339. purified GLD-1 + fluorescein TGE RNA, fluorescence polarization. inhibition, % at 5.96 µM. 320,000 compounds, 0.44% hits;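 active = percent inhibition above a per-plate cutoff, the plate mean of test compounds plus 3 SD, cut at about 30% in these data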;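 also: 0% = DMSO wells with GLD-1 and probe and 100% = wells lacking GLD-1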
Target sequence (Q17339 whole entry, looked up): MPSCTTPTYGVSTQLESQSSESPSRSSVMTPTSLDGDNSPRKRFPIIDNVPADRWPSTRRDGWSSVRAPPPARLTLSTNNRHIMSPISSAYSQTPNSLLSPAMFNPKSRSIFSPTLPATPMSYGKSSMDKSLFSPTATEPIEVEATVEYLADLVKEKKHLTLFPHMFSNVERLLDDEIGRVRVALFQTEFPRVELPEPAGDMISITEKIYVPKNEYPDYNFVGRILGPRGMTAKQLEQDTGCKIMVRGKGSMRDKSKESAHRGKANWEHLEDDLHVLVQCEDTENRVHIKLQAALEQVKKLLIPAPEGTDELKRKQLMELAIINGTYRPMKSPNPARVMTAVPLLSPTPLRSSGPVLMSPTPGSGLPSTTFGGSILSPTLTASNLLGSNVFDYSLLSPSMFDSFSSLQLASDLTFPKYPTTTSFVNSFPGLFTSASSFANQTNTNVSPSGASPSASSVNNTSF
MCL1-BIM inh = disrupts human MCL1 binding to BIM-BH3 peptide | GST-MCL1 / FITC-Bim-BH3 fluorescence polarization | inhibition, % at 10.9 µM | 320,000 compounds, 0.68% hits | Q07820;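 active = inhibition above the mean inhibition of all tested compounds plus 3 SD, set per campaign, cut at about 40% in these data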;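 also: 0% = DMSO wells and 100% = unlabeled Bim-BH3 peptide control; higher means more loss of mP so more displacement of Bim peptide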
Mcl1-Bid inh = Mcl-1/Bid interaction inhibition. Q07820. TR-FRET Mcl-1/Bid-Dy647 peptide binding, 1536-well. inhibition, % at 21.7 µM. 220,000 compounds, 0.97% hits. AID 1021;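 active = compounds that cut the binding signal by more than half at the single screening dose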;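 also: His-tagged Mcl-1 with europium anti-His antibody binding Bid BH3 peptide; 0% = Mcl-1 plus peptide wells and 100% = peptide-only wells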
Bim-Mcl-1 = inhibitors of Bim-Mcl-1 interaction, human | 190,000 compounds, 0.1% hits | inhibition, % at 10 µM | Bead-based flow cytometry, Bim peptide-Mcl-1 binding; in the data active = inhibition above about 40%;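 also: 0% = no compound tracer wells and 100% = peptide blocker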
BCLXL inh = Bcl-xL (human) inhibition | Q07817 | GST-Bcl-xL / FITC-Bim BH3 peptide fluorescence polarization | inhibition, % at 10.9 µM | 320,000 compounds, 0.7% hits | AID 2129;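 active = inhibition above the mean of all tested compounds plus 3 SD, cutoff set per campaign, cut at about 30% in these data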;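 also: 0% = DMSO wells and 100% = unlabeled Bim-BH3 peptide competitor; inhibitors lower millipolarization by displacing the labeled peptide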
Target sequence (Q07817 whole entry, looked up): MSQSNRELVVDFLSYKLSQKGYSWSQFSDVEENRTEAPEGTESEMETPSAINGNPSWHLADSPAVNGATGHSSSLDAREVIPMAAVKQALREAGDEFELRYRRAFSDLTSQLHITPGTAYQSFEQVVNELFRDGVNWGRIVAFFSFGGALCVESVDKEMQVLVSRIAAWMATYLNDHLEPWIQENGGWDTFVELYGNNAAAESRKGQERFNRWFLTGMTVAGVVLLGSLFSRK
Mcl1 Noxa PPI = disrupts binding of human Mcl-1 to Noxa peptide | inhibition, % at 21.7 µM | AID 1022 | Q07820 | 220,000 compounds, 1.5% hits | TR-FRET Mcl-1/Noxa peptide binding, 2 h;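 active = compounds that cut the protein-peptide binding signal by more than 50% relative to plate controls in a single-dose test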;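 also: His-tagged Mcl-1 with rhodamine Noxa BH3 peptide and terbium anti-His antibody; 0% = Mcl-1 plus Noxa peptide wells and 100% = peptide-only wells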
* = called active by the depositor.

COc1ccc(C)cc1NC(=O)c1cc(S(=O)(=O)N2CCCCC2)ccc1N1CCOCC1 was read as GLD-1 RNA inh 2.2, MCL1-BIM inh 0.1 and BCLXL inh 1.4.
For O=C1Nc2cc(Cl)cnc2N2CCCC12 (stereo unspecified) the results were GLD-1 RNA inh 10.0, MCL1-BIM inh 43.0*, Mcl1-Bid inh -17.3, Bim-Mcl-1 1.0, BCLXL inh 35.7* and Mcl1 Noxa PPI 59.7*.
Cc1nc(=S)c2ccccc2[nH]1 was read as GLD-1 RNA inh -7.2, MCL1-BIM inh -0.1, Mcl1-Bid inh 5.0, Bim-Mcl-1 33.0, BCLXL inh -1.7 and Mcl1 Noxa PPI 16.2.
`Cc1ccc2nc(/C(C#N)=C\c3ccc(N4CCCCC4)c([N+](=O)[O-])c3)[nH]c2c1` gave GLD-1 RNA inh -14.5, MCL1-BIM inh -10.8, Mcl1-Bid inh 14.3, Bim-Mcl-1 0.0, BCLXL inh -4.5 and Mcl1 Noxa PPI 58.2*.
`COc1ccc(-c2nc(CS(=O)(=O)CC(=O)NCCCN3CCN(C)CC3)c(C)o2)cc1` gave GLD-1 RNA inh 1.9, MCL1-BIM inh 5.5 and BCLXL inh 8.4.
`COCCN=c1scc(-c2ccccc2)n1/N=C/c1c[nH]c2ccccc12` gave GLD-1 RNA inh 4.1, MCL1-BIM inh -3.2, Mcl1-Bid inh -35.6, Bim-Mcl-1 -7.0, BCLXL inh -0.1 and Mcl1 Noxa PPI 17.5.
`O=C(c1ccccc1)N1CCN(C2CC3CCC2C3)CC1` (stereo unspecified) gave GLD-1 RNA inh -3.2, MCL1-BIM inh -1.1, Mcl1-Bid inh 57.4*, Bim-Mcl-1 -3.0, BCLXL inh 0.9 and Mcl1 Noxa PPI -14.3.
For CCN(CC(=O)Nc1ccccc1OC)C(=O)c1ccc(NS(=O)(=O)c2ccc(C(C)=O)cc2)cc1 the results were GLD-1 RNA inh 2.6, MCL1-BIM inh -2.4 and BCLXL inh -1.6.
Screening Cc1nc(SCc2nc3ccc(C(=O)c4ccccc4)cc3[nH]2)c2oc3ccccc3c2n1 returned GLD-1 RNA inh -47.4.
`OCc1cccc(Nc2ncnc3sc4c(c23)CCCCC4)c1` gave GLD-1 RNA inh 1.1, MCL1-BIM inh -2.8 and BCLXL inh 1.8.
For Cc1ccc(C(=O)OCc2nc3ccsc3c(=O)[nH]2)o1 the results were GLD-1 RNA inh 5.0, MCL1-BIM inh 4.8 and BCLXL inh 1.6.
For N=c1c(C(=O)NCc2ccco2)cc2c(=O)n3ccccc3nc2n1CC1CCCO1 (stereo unspecified) the results were GLD-1 RNA inh 16.6, MCL1-BIM inh 31.1 and BCLXL inh 29.8.
COc1c(-c2ccc(O)c(O)c2)oc2cc(O)cc(O)c2c1=O was read as GLD-1 RNA inh 9.6, MCL1-BIM inh -5.0, Mcl1-Bid inh -60.7, BCLXL inh 0.1 and Mcl1 Noxa PPI 55.7*.
Screening O=S(=O)(c1cnccc1N1CCN(CCO)CC1)N1CCCCC1 returned GLD-1 RNA inh 4.2, MCL1-BIM inh -1.0 and BCLXL inh 0.6.
CC1(C)OC(=O)C(=Cc2ccc(-c3ccc(Cl)c(C(=O)O)c3)o2)C(=O)O1 was read as GLD-1 RNA inh -4.8, MCL1-BIM inh 1.4, Mcl1-Bid inh -23.8, Bim-Mcl-1 -1.0, BCLXL inh 2.8 and Mcl1 Noxa PPI 25.8.
For CC(C)(C)[C@H]1CCC(=O)N([C@H](CN=[N+]=[N-])Cc2ccccc2)CC1 the results were GLD-1 RNA inh 0.2, MCL1-BIM inh 6.8 and BCLXL inh 1.6.
`CCOc1ccc(C(=O)NC(=S)Nc2ccc(N3CCC(C)CC3)cc2)cc1[N+](=O)[O-]` gave Mcl1-Bid inh 54.2*, Bim-Mcl-1 -3.0 and Mcl1 Noxa PPI 45.3.
`COc1ccc(-c2oc3ccccc3c2C#Cc2cncn2C)cc1` gave GLD-1 RNA inh 5.9, MCL1-BIM inh -5.1 and BCLXL inh 1.5.
Screening O=C(/C=C/c1ccccc1)N(Cc1cccc(Cl)c1)C1CCS(=O)(=O)C1 (stereo unspecified) returned GLD-1 RNA inh 5.3, MCL1-BIM inh -4.5, Mcl1-Bid inh -40.5, BCLXL inh 4.7 and Mcl1 Noxa PPI -18.1.
For COc1ccc(Cl)cc1NC(=O)C(C)N1CCN(C/C=C/c2ccccc2)CC1 (stereo unspecified) the results were GLD-1 RNA inh 2.9, MCL1-BIM inh 3.0, Mcl1-Bid inh 51.3*, Bim-Mcl-1 -5.0, BCLXL inh 6.8 and Mcl1 Noxa PPI 27.8.
For CCN(CC)CCNC(=O)CCCCn1c(=S)[nH]c2c([nH]c3ccc(OC)cc32)c1=O the results were GLD-1 RNA inh 5.4, MCL1-BIM inh 5.4, Mcl1-Bid inh -58.6, Bim-Mcl-1 0.0, BCLXL inh 14.5 and Mcl1 Noxa PPI 61.1*.
`Cc1ccc(-c2cc(C(=O)Nc3sc4c(c3C(=O)NCc3ccco3)CCC4)[nH]n2)c(O)c1` gave GLD-1 RNA inh -4.5, MCL1-BIM inh 6.9, Mcl1-Bid inh 34.1, Bim-Mcl-1 -20.0, BCLXL inh 0.5 and Mcl1 Noxa PPI 49.0.
O=C(NC1CC1)c1cccc2c1C(=O)c1ccc(N3CCC(Cc4ccccc4)CC3)cc1S2(=O)=O was read as GLD-1 RNA inh 44.6*.
Screening COc1cc(/C=C(\C#N)c2nc3ccccc3o2)ccc1O returned GLD-1 RNA inh -157.7, MCL1-BIM inh -93.3, Mcl1-Bid inh -80.1, BCLXL inh -66.4 and Mcl1 Noxa PPI 32.2.
Screening Cc1nn(C)c(C)c1NC(=O)CSc1nc(Cc2ccccc2)nc2c1cnn2-c1ccccc1 returned GLD-1 RNA inh -1.8, MCL1-BIM inh 7.0 and BCLXL inh 1.9.
`CCOc1ccccc1-n1c(=O)c2ccccc2c2ccccc2c1=O` gave GLD-1 RNA inh 4.0, MCL1-BIM inh -3.3, Mcl1-Bid inh 54.2*, Bim-Mcl-1 6.0, BCLXL inh 3.5 and Mcl1 Noxa PPI 10.0.
Screening O=C(Nc1ccc([N+](=O)[O-])cc1)Nc1nc(-c2ccc(Cl)s2)cs1 returned GLD-1 RNA inh 0.1, MCL1-BIM inh 0.2, Mcl1-Bid inh 28.9, Bim-Mcl-1 -4.0, BCLXL inh -0.8 and Mcl1 Noxa PPI 82.3*.
Screening COc1cc(C(CC(=O)N2CCCC2)c2c(OC)cc(OC)c3ccc(=O)oc23)cc(OC)c1OC (stereo unspecified) returned GLD-1 RNA inh 55.4*, MCL1-BIM inh 38.5, Mcl1-Bid inh -53.2, BCLXL inh 35.6* and Mcl1 Noxa PPI -5.9.
CC1(C)CC(CC(=O)O)(c2ccccc2)CCO1 (stereo unspecified) was read as GLD-1 RNA inh 9.8, MCL1-BIM inh 5.5, Mcl1-Bid inh 66.1*, Bim-Mcl-1 0.0, BCLXL inh 4.5 and Mcl1 Noxa PPI -19.1.
For Cc1cc(/C=C2/C(=O)NN(c3ccccc3)C2=O)c(C)n1-c1cccc(O)c1 the results were GLD-1 RNA inh 6.7, MCL1-BIM inh 8.1, Mcl1-Bid inh -20.2, Bim-Mcl-1 -7.0, BCLXL inh 11.4 and Mcl1 Noxa PPI 86.6*.
`C=CCNC(=S)NNC(=O)c1ccccc1` gave GLD-1 RNA inh 1.9, MCL1-BIM inh 9.3, Mcl1-Bid inh -41.4, Bim-Mcl-1 0.0, BCLXL inh 3.3 and Mcl1 Noxa PPI 3.3.
For CC(/C=N\Nc1nnc2c(n1)[nH]c1c(C)cccc12)=C\c1ccco1 the results were GLD-1 RNA inh 4.5, MCL1-BIM inh 9.5, Mcl1-Bid inh 78.5*, Bim-Mcl-1 0.0, BCLXL inh 5.2 and Mcl1 Noxa PPI 87.4*.
